Test [1] in a line: qHTS Assay for Identifying Gametocytocidal Compounds (AID 743244).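 Further: on the % scale 0 is the no-effect control and ±100 the full control effect; actives lower the fluorescent signal which means gametocytes are killed.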 As to conditions: P. falciparum 3D7 stage III-V gametocytes, alamarBlue, 72 h; max response: stronger effect = lower value. In short, it runs like this:
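Late gametocytes (III–V), P. falciparum 3D7; 72 h drug, then 24 h alamarBlue; resazurin reduction read by fluorescence.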

Test [2] in a line: qHTS profiling of the MIPE4 collection as inhibitors of Plasmodium falciparum (3D7) proliferation (AID 743344; call rule not given here;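 further: scaled between DMSO vehicle wells and 0.29 µM artemisinin as full inhibition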). To be noted: P. falciparum 3D7 in erythrocytes, SYBR Green DNA fluorescence, 72 h; at 28.5 µM (top of the series) unless noted. In a few lines: (§1)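 Erythrocytes infected with P. falciparum (0.3% parasitemia, 2.5% hematocrit) incubated with compounds 72 h at 37 C, 5% CO2. Lysis with saponin/Triton buffer containing SYBR Green I, overnight at room temperature in the dark; DNA fluorescence (485/535 nm) normalised to 0.29 uM artemisinin and DMSO.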

A short description of test [3]: qHTS profiling of the MIPE4 collection as inhibitors of Plasmodium falciparum (DD2) proliferation (AID 743345; call rule not given here). To be noted: P. falciparum Dd2 in erythrocytes, SYBR Green DNA, 72 h; at 28.5 µM (top of the series) unless noted. In a few lines:
as §1
For orientation: qHTS replaces the single test concentration by a dilution series.

The nature of test [4]: qHTS profiling of the MIPE4 collection as inhibitors of Plasmodium falciparum (DD2) proliferation (Rep 2) (AID 743346; call rule not given here). To be noted: P. falciparum Dd2 in erythrocytes, SYBR Green DNA, 72 h; at 28.5 µM (top of the series) unless noted. In a few lines: as §1
A short description of test [5]: qHTS profiling of the MIPE4 collection as inhibitors of Plasmodium falciparum (HB3) proliferation (AID 743347; call rule not given here;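 further: plate controls were DMSO vehicle wells for no effect and artemisinin wells for full effect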). To be noted: P. falciparum HB3 in erythrocytes, SYBR Green DNA, 72 h; at 28.5 µM (top of the series) unless noted. In a few lines: as §1
Test [6] in a line: High-throughput drug toxicity screening in the BPDCN cell line Gen2.2 (AID 1224824; call rule not given here;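 further: cells exposed to compounds for 48 h before reading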). To be noted: Gen2.2 BPDCN cells; at 45.8 µM (top of the series) unless noted. In short, it runs like this:
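CellTiter-Glo luminescence read after 48 h compound exposure at 37 C defines viability; percent activity set with DMSO as 100% and bortezomib (9.2 uM final) as 0%. 500 exponentially growing cells per well, RPMI plus 10% FBS.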

Test [7] can be described thus: qHTS assay for measurement of the activity of small molecule inhibitors on Zika virus induced Caspase-3 activity in human iPSC derived neural progenitor cells (hNPCs) (AID 1224857). Further: nearly all actives have a fitted effect of over 65% in size. Further: potency means the concentration at half of the fitted maximal effect. In short, it runs like this:
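Caspase-3/7 induction by a 6-hour ZIKV infection was quantified with a luminescent Caspase-Glo 3/7 reagent incubated 30 minutes at room temperature. Compounds were preincubated with hNPCs for 1 hour; inhibition was calculated against uninfected and infected control wells.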

Test [8] in a line: qHTS assay for measurement of the activity of small molecule inhibitors on Zika virus induced Caspase-3 activity in human astrocytoma cells (AID 1224859). Further: potency means the concentration at half of the fitted maximal effect. In a few lines: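 In SNB-19 cells plated at 250 cells/well and grown 16-20 h, compounds were applied 1 h before ZIKV (2 FFU/cell). Six hours later caspase-3/7 luminescence was recorded.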
Test [9] in a line: qHTS Screen of the MIPE 4.0 Collection Against Ewings Sarcoma (TC71) (AID 1259253). Further: nearly all actives have a fitted effect of over 40% in size. Further: potency means the concentration at half of the fitted maximal effect. In a few lines:
(§2)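 Measured: ATP luminescence (CellTiter-Glo) 10 min after reagent addition, following 48 h drug treatment. Relative luciferase units converted to percent activity, with no-cell wells as full and DMSO wells as zero inhibition.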

Test [10] can be described thus: qHTS Screen of the MIPE 4.0 Collection Against Ewings Sarcoma (EW8) (AID 1259255). Further: nearly all actives have a fitted effect of over 35% in size. Further: potency means the concentration at half of the fitted maximal effect.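 On viability: 100% = DMSO-treated cells and 0% = medium-only wells without cells.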 In a few lines:
as §2

The nature of test [11]: qHTS Screen of the MIPE 4.0 Collection Against Ewings Sarcoma (RDES) (AID 1259252). Further: nearly all actives have a fitted effect of over 35% in size. Further: potency means the concentration at half of the fitted maximal effect. In a few lines:
as §2

Experimental findings from PubChem BioAssay (NCATS) are described below.

Records with an inconclusive call do not appear. Some structures have more than one record in an assay (separate samples or runs), and their calls can disagree. The source made the active and inactive calls. Unless noted, the call rests on the fitted dose curve; in most records, active means well fitted curve in the direction sought with a large enough effect; inconclusive means small, poorly fitted or top-dose-only effect, or another doubt; inactive means no such curve, though single readings can be large; an effect the other way counts as inactive or inconclusive.

Regarding `COC1=C(OC)C(=O)C(CCCCCCCCCCO)=C(C)C1=O`, in [1], the max response was -5.2% (inactive). In [2], this molecule came in with a parasite growth, % of DMSO control of 61.7%. Besides, the parasite growth remaining, % of DMSO control (lower = more inhibition) in test [3] worked out at 84.8%. Besides, the parasite growth, % of control (lower = inhibition) in test [4] came to 32.3%. The molecule also showed a growth, % of control in test [5] of 73.4%. Further, the cell viability, % of control (lower = more cytotoxic) in test [6] stood at 145%. The Potency result in test [7] and in test [8] was “inactive” throughout.

For the molecule `CCCOc1ccc2nc(NC(=O)OC)[nH]c2c1`, in test [1], the max response was -3.98% (inactive). For the same molecule, the parasite growth, % of DMSO control in test [2] was 82.7%. The parasite growth remaining, % of DMSO control (lower = more inhibition) in test [3] stood at 92%. In test [4], the parasite growth, % of control (lower = inhibition) came to 126%. In [5], this molecule yielded a growth, % of control of 99.5%. For the same molecule, the cell viability, % of control (lower = more cytotoxic) in [6] is 86.8%. Also, the Potency result in [7] and in test [8] was “inactive” each time. In addition, the Potency was 9.3 nM (active) in test [9] and 6.6 nM (active) in test [10].

As for `Nc1ncn([C@H]2C[C@H](O)[C@@H](CO)O2)c(=O)n1`, in test [1], the max response is -3.47% (inactive). The same molecule yielded a parasite growth, % of DMSO control in test [2] of 98%. In addition, the parasite growth remaining, % of DMSO control (lower = more inhibition) in test [3] came to 99.3%. In addition, in test [4], the parasite growth, % of control (lower = inhibition) amounted to 91.2%. Further, the growth, % of control in test [5] was 81.1%. Also, in [6], the cell viability, % of control (lower = more cytotoxic) was determined as 125%. The Potency entry in test [7] and in [8] was “inactive” throughout. For the same molecule, the Potency is 418 nM (active) in [11] and 2350 nM (active) in test [9].

For the molecule `C[Se]CCC(N)C(=O)O` (configuration not stated), the max response in test [1] was -7.98% (inactive). This molecule showed a parasite growth, % of DMSO control in test [2] of 99.6% [at 57.5 µM]. The parasite growth remaining, % of DMSO control (lower = more inhibition) in [3] was 105% [at 57.5 µM]. The parasite growth, % of control (lower = inhibition) in test [4] was determined as 135% [at 57.5 µM]. This molecule also showed a growth, % of control in test [5] of 86.5% [at 57.5 µM]. The cell viability, % of control (lower = more cytotoxic) in [6] was 170% [at 92.2 µM]. Besides, the Potency entry in test [7], in [8], in test [11], in [9] and in test [10] was “inactive” in each case.

For the molecule `CC1=C(C(=O)O)N2C(=O)[C@@H](NC(=O)[C@H](N)C3=CCC=CC3)[C@H]2SC1`, in test [2], the parasite growth, % of DMSO control is 79.3%. Moreover, the parasite growth remaining, % of DMSO control (lower = more inhibition) in [3] was 87.3%. Besides, the parasite growth, % of control (lower = inhibition) in test [4] worked out at 74.3%. For the same molecule, the growth, % of control in test [5] is 51.2%. Also, the cell viability, % of control (lower = more cytotoxic) in test [6] was 145%. Besides, the Potency entry in [7], in test [8], in test [11], in [9] and in test [10] was “inactive” throughout.

As to `COCCCN1CCC(NC(=O)c2cc(Cl)c(N)c3c2OCC3)CC1`, in test [2], the parasite growth, % of DMSO control stood at 28.3%. For the same molecule, in test [3], the parasite growth remaining, % of DMSO control (lower = more inhibition) was determined as 51.1%. For the same molecule, the parasite growth, % of control (lower = inhibition) in test [4] was 38%. The growth, % of control in test [5] stood at 15.7%. Also, the cell viability, % of control (lower = more cytotoxic) in [6] was 418%. The Potency result in test [7] and in test [8] was “inactive” throughout.

In the case of `Cc1nc(-c2ccc(OCC(C)C)c(C#N)c2)sc1C(=O)O`, in test [2], the parasite growth, % of DMSO control is 64.2%. Moreover, in [3], the parasite growth remaining, % of DMSO control (lower = more inhibition) amounted to 91.7%. Also, the parasite growth, % of control (lower = inhibition) in test [4] amounted to 43.1%. Further, the growth, % of control in test [5] is 62%. The cell viability, % of control (lower = more cytotoxic) in test [6] was 41.7%. Moreover, the Potency in test [7] is 5.26 µM (active) and inactive; in test [8], 4180 nM (active). Further, the Potency entry in test [11] and in test [10] was “inactive” each time.

`O=C1CCc2ccc(OCCCCN3CCN(c4cccc(Cl)c4Cl)CC3)cc2N1`: the max response in [1] is 0.257% (inactive). In test [2], this molecule showed a parasite growth, % of DMSO control of 29.7%. In addition, the parasite growth remaining, % of DMSO control (lower = more inhibition) in [3] stood at 65.1%. In addition, in test [4], the parasite growth, % of control (lower = inhibition) is 53.7%. For the same molecule, the growth, % of control in test [5] was 62.9%. Further, the cell viability, % of control (lower = more cytotoxic) in [6] was 498%. Besides, the Potency entry in test [7] and in [8] was “inactive” throughout.

For `CC(=O)NC[C@H]1CN(c2ccc(N3CCOCC3)c(F)c2)C(=O)O1`, the max response in test [1] is 1.95% (inactive). The same molecule had a parasite growth, % of DMSO control in test [2] of 65.6%. Further, in test [3], the parasite growth remaining, % of DMSO control (lower = more inhibition) turned out to be 87.8%. In addition, in [4], the parasite growth, % of control (lower = inhibition) was 51.6%. In [5], this molecule gave a growth, % of control of 94.8%. In addition, the cell viability, % of control (lower = more cytotoxic) in test [6] was 81.5%. The Potency result in test [7], in test [8] and in test [11] was “inactive” throughout.
